Data as given in the supplement of paper PMC3334620.
The full ranking holds about 33,000 sequences; the median of “E-score (-0.5 to 0.5)” is about -0.0014, and the highest 2% start at about 0.25. The full list was thinned out, with the highest values kept by preference.

Biological target: T1, Cad1 (UniProt P24813)
T1 sequence: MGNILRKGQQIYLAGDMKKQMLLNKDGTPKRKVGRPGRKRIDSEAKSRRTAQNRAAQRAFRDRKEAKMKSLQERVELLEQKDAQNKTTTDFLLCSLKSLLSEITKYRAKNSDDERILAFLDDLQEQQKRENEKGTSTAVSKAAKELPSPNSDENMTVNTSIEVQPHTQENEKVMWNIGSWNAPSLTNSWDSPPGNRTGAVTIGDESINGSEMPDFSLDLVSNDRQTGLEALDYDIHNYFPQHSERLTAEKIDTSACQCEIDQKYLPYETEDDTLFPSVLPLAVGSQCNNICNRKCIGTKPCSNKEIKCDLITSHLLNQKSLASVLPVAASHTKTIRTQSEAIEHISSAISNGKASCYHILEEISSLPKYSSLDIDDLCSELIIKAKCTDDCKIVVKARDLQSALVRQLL
Experiment: PBM E-score (8-mer binding enrichment) (E-score (-0.5 to 0.5)); higher = stronger / more preferred TF binding
Settings: protein concentration: 100 nM; construct: GST-full length
Method: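 Universal 'all 10-mer' protein binding microarrays (Agilent AMADID 015681) probed with GST-tagged S. cerevisiae TFs (full-length or DBD) made by in vitro transcription/translation (PURExpress), about 100-200 nM. Bound TF was detected with fluorescent anti-GST. Each ungapped 8-mer (which stands for itself and its reverse complement) is scored by the PBM enrichment score (E-score), a modified Wilcoxon-Mann-Whitney statistic from -0.5 to +0.5, computed with the Universal PBM Analysis Suite. Scale: above 0.35 generally sequence-specific binding.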

Row | Sequence | PBM E-score
1 | GGTTGGTA | 0.101
2 | ATGGACCC | -0.0809
3 | AAATAATA | 0.248
4 | ACTTACAA | 0.278
5 | GTTCGAAA | 0.241
6 | ATGATATC | 0.0971
7 | CGTGATTC | -0.021
8 | GCTCGCTA | -0.0118
9 | GCAATACC | -0.0457
10 | ATTTGAAA | 0.251
11 | ACATATAC | 0.0911
12 | GCAGCTGA | 0.0932
13 | CAATATAC | 0.0244
14 | GTGCGCAA | 0.0688
15 | ATCAATTA | 0.255
16 | ATTATTCA | 0.26
17 | CGTGATGA | 0.0624
18 | AATTTCTG | 0.0718
19 | ACGATTAA | 0.0443
20 | GAGCTAGA | -0.178
21 | AGTAATTC | 0.23
22 | TATAATAA | 0.278
23 | ATTGGCTC | 0.0265
24 | CGTAATTA | 0.249
25 | CTCGTAAA | 0.0173

Row | Sequence | PBM E-score
26 | CCTAGCAC | -0.199
27 | AGTAAACT | 0.105
28 | CTTCCGTC | -0.133
29 | TATTACAA | 0.152
30 | CGGTTGGC | 0.0738
31 | ATTACATC | 0.209
32 | GTTATATA | 0.232
33 | CCATTGTC | 0.00119
34 | GTCGAAGA | -0.0249
35 | CTGGACGC | 0.069
36 | GTATTAAA | 0.0777
37 | ATATAAGA | 0.22
38 | GTAATTAA | 0.218
39 | GGTTACTA | 0.0723
40 | CGACGTTA | 0.276
41 | AGGACCCA | -0.22
42 | CCGAGTGC | 0.089
43 | ACGTTGGG | 0.0171
44 | CTATTAAA | 0.00283
45 | AGTCGGCG | 0.0599
46 | CGTGATCA | 0.123
47 | AATTGATA | 0.206
48 | CGATACAA | 0.0958
49 | ATTAGTGC | 0.353
50 | AGATTAAT | 0.16

Row | Sequence | PBM E-score
51 | AAAAGTAA | 0.265
52 | AGTAAGGG | 0.0236
53 | CACGCCTC | -0.0988
54 | CTGATTAA | 0.362
55 | TACTAGAA | 0.0443
56 | CAGTGGAA | -0.0557
57 | AATGTAAG | 0.264
58 | CACAGGAG | 0.0278
59 | GAACTATA | 0.09
60 | AATATCGA | 0.242
61 | TACCGCGA | 0.172
62 | ACAAATAG | 0.182
63 | AGCATATC | 0.025
64 | AACGAAAC | 0.187
65 | AAAGTTCT | 0.0926
66 | GAGGCTTA | -0.0175
67 | GCCGCGGC | 0.347
68 | CGAAATCC | 0.0502
69 | GTATATAA | 0.182
70 | CTTTATAA | 0.101
71 | ATAGATAA | 0.125
72 | AAATTTTC | 0.0644
73 | CCTCGCGA | 0.121
74 | AAGTCCTG | -0.138
75 | CCCTAAAA | -0.228

Row | Sequence | PBM E-score
76 | TAATAACA | 0.15
77 | ATAAGAAC | 0.205
78 | CAATCGCA | 0.00664
79 | AATATAAA | 0.251
80 | CCCAAGAG | -0.132
81 | GACAAGTC | 0.00519
82 | ACTAGAGA | -0.224
83 | AGCTCGCC | -0.0374
84 | ATTACCAC | 0.161
85 | CAACTCGA | 0.175
86 | ACACCCTG | -0.133
87 | AATTTGGG | 0.0286
88 | AGGATCCC | -0.144
89 | AAATATTG | 0.249
90 | ATAATACG | 0.186
91 | AACGCACC | -0.0282
92 | AAATTACC | 0.081
93 | ACACGAAA | 0.257
94 | AATCGACT | -0.039
95 | TATAGTAA | 0.294
96 | GCAATACA | 0.291
97 | AATATTAA | 0.281
98 | CAGCGCTG | 0.263
99 | GTTGCTGA | 0.111
100 | AGCTTGAG | -0.123

Row | Sequence | PBM E-score
101 | ACGGGTCT | -0.252
102 | TAACAATA | 0.165
103 | GAATATAA | 0.0963
104 | ATAACGAA | 0.258
105 | GATTAACC | 0.02
106 | GACGAAAA | 0.297
107 | ATCCAGGG | -0.173
108 | GACAAATA | 0.293
109 | CGGGGAAA | 0.0522
110 | CTCACTGA | -0.0364
111 | AAATATTC | 0.249
112 | AATCGATT | 0.198
113 | TATCTTCA | -0.0564
114 | CACGCTGA | 0.143
115 | GCATCATA | 0.296
116 | AATATAAG | 0.297
117 | ACTCGACT | -0.153
118 | AGCGCTAC | -0.068
119 | AAGACAAC | 0.336
120 | ATGGTCCC | -0.189
121 | CATTTCAA | 0.174
122 | TTGACAAA | 0.294
123 | CTCAGGCA | 0.034
124 | CCCTAGGC | -0.079
125 | CACGAACA | 0.249

Row | Sequence | PBM E-score
126 | GGTGAAAC | -0.0742
127 | AACCTCAC | -0.112
128 | CTTAGTCA | 0.38
129 | CGCGCAAC | 0.2
130 | AAATCGGA | 0.171
131 | AATATTAG | 0.213
132 | AGAATCGA | 0.0389
133 | AAATATGC | 0.069
134 | ATGAACTA | 0.0699
135 | ACAGCCAA | 0.0312
136 | AACACAGC | 0.281
137 | GGACCACA | 0.137
138 | ACGAATTA | 0.0763
139 | AGTAAGCC | 0.156
140 | ATGTTAAC | 0.0833
141 | GGCTGGTA | -0.18
142 | CATCGCTC | -0.187
143 | CTATGATA | 0.0824
144 | CTTATATC | 0.0947
145 | TGACCGCA | 0.0752
146 | ACGGCATA | 0.16
147 | ACACGCCC | -0.0578
148 | CCTAGCAA | -0.0559
149 | GGCGCGTA | -0.0178
150 | AGCGCGCT | 0.152

Row | Sequence | PBM E-score
151 | ATCCAACC | -0.0228
152 | CCCAAAAA | -0.0252
153 | CCGGTCTC | -0.161
154 | CAGAAGAC | 0.0287
155 | TTAATAAA | 0.389
156 | AAAGTCGC | 0.124
157 | ATGTAACC | -0.0284
158 | ACGGCGCG | 0.322
159 | CTTAAGCC | 0.00617
160 | CGCCCAGC | 0.0197
161 | CGTCCGAA | 0.1
162 | GCTTACTA | 0.426
163 | AAATCGTG | 0.263
164 | CGCAGATC | 0.098
165 | ATTGAATA | 0.281
166 | ATTTAATG | 0.213
167 | CAGCGCTC | 0.153
168 | ACCGGAAA | 0.135
169 | ATGAACGA | 0.111
170 | CATAATCA | 0.175
171 | AACGAAAT | 0.303
172 | ATAATTTG | 0.278
173 | CCTGATGA | 0.0887
174 | ATCGTGCA | 0.166
175 | TCTGAGCA | 0.0835

Row | Sequence | PBM E-score
176 | ACTATATA | 0.251
177 | ATTATTTG | 0.175
178 | CGGCTAAA | -0.0162
179 | GGTAACAA | 0.261
180 | CCAATCGA | 0.105
181 | AGCGCGTA | 0.284
182 | CTTAGAGC | -0.0659
183 | AGATCACA | -0.0498
184 | ATATGATA | 0.285
185 | ATGACAAG | 0.127
186 | AGAGTGTC | 0.198
187 | GGTAGCCA | -0.0237
188 | ACTTATCA | 0.116
189 | CTGCGCGA | 0.13
190 | GTAGATAA | 0.251
191 | CACAGGAC | -0.0449
192 | ACAAATAT | 0.262
193 | AACACAGG | -0.0364
194 | ATGACTAG | -0.129
195 | AATTTTGT | 0.143
196 | CACTTCGG | -0.0116
197 | AATCATGG | 0.048
198 | ACGCCCAT | -0.0524
199 | CCTAATAG | -0.0644
200 | GTGTCACA | 0.252

Row | Sequence | PBM E-score
201 | ATCGGTAG | 0.0904
202 | GAGTGGGC | -0.294
203 | AACCGCGT | 0.122
204 | AATCCGAT | 0.25
205 | CGGGGGAG | -0.432
206 | CTCTGAAC | -0.212
207 | AGCGCGAA | 0.21
208 | TAATAAAA | 0.226
209 | CCGGAAAC | 0.125
210 | CAACGTTG | 0.263
211 | CAATTATG | 0.105
212 | GCAGAGGA | 0.0638
213 | AGCCGCTG | -0.0754
214 | GATGGGTA | 0.0269
215 | AGTATTAA | 0.0712
216 | ACCGTCAC | -0.176
217 | CGAGGCAG | 0.0833
218 | TAGTATCA | 0.265
219 | CCAATTTC | 0.105
